Measurements published in PubChem BioAssay AID2216 (Broad Institute, 2009).
The whole screen tested about 300,000 compounds, of which about 3,300 (1.1%) were called active. Not shown: some 6% with an inconclusive outcome.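 Rule for the calls: active = more than half of the replicate wells show a fall in the fluorescence ratio signal beyond about 16% (limit read from the data, passing the limit was not always enough); inconclusive = exactly half of the replicate wells pass the set limit; inactive = fewer than half of replicates pass the limit.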 The list comes from a sample in which actives are over-represented; it also holds similar structures and randomly drawn compounds.

system: Ran GTPase (GTP-bound) - importin-beta complex; test: inhibitors of RanGTP-importin-beta interaction, primary screen, biochemical, FRET, CFP-Ran, YFP-importin-beta, homogeneous (AID 2216); details: cell-free CFP-Ran/YFP-importin-beta FRET ratio; stronger effect = higher value; concentration not given here;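 note: 0% = DMSO wells and 100% = Ran loaded with GDP instead of GTP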

inhibition, inactive:
CCC(c1nnc(SCC(=O)NNC(=O)c2ccccc2)n1Cc1ccccc1)N(C)C (stereo not drawn) -5.06%
COc1ccc(CN2[C@@H](CC(=O)O)c3cc(F)ccc3S2(=O)=O)cc1 3.99%
Cc1sc2nc(CSCC(=O)NC3CCCCC3)[nH]c(=O)c2c1C 1.87%
Cc1c(C(=O)Nc2cccc(Cl)c2)cn2c(nc3ccccc32)c1C#N 10.5%
Cc1cc(/C=N/Nc2ccc([N+](=O)[O-])cn2)c(C)n1-c1cccc(C(=O)O)c1 -1.11%
COC(=O)c1ccc(S(=O)(=O)NCc2ccccc2)n1C -3.7%
CCOC(=O)c1cc2occc2n1CC(=O)N1CCN(C(=O)c2ccco2)CC1 -1.58%
Cn1c(=O)c(Sc2ccc(Cl)cc2)c(O)c2ccccc21 -0.611%
CCOc1cc2ccccc2cc1C(=O)Nc1ccccn1 3.29%
O=C(COc1cccc2c1CCNC2=O)NC1CCCCC1 -2.21%
COc1ccc(C(=O)NCC(c2ccco2)N2CCc3ccccc32)cc1OC (stereo not drawn) -0.364%
CCOC(=O)CCCN1CC(O)=C(c2nc3ccccc3s2)C1=N -2.49%
Cc1ccc(Nc2c3c(nc4ccccc24)CCC3)cc1 2.17%
CCC(C(=O)N1CCOCC1)n1c(C(=O)OC)cc2occc21 (stereo not drawn) -3.41%
COc1ccc(Cl)cc1NC(=O)CN(C)C(=O)c1cc2ccccc2cc1OC 1.71%
O=C(CSc1n[nH]c(-c2cccs2)n1)N1CCCCC1 -0.392%
COc1ccccc1C(=O)NCCC(=O)NN1C(=O)NC2(CCCCC2)C1=O -3.94%
CCC1=C(C(=O)OC)C(c2cc(OC)ccc2OC)C(C#N)=C(N)O1 (stereo not drawn) -4.33%
COC(=O)c1cccc(NS(C)(=O)=O)c1 3.63%
N#CC1=C(N)N(c2ccccc2)C2=C(C(=O)CCC2)C1c1ccccc1 (stereo not drawn) -1.9%
COc1cccc(C(=O)OCc2cc(=O)oc3c(C)c(C)ccc23)c1OC -2.35%
COc1cc(C2C(C(=O)c3ccc(C)o3)=C(O)C(=O)N2CCc2ccccc2)ccc1O (stereo not drawn) -0.99%
O=C(COC(=O)c1ccccn1)NNC(=O)c1ccc([N+](=O)[O-])cc1 4.26%
COc1ccc(Cc2nnc(SCC(=O)N(c3ccccc3)C(C)C)n(N)c2=O)cc1 -2.45%
COc1ccc(-c2cc3ccc(OCc4nn[nH]n4)cc3oc2=O)cc1 -0.255%
COC(=O)CSc1nc2ccccc2c(=O)n1Cc1ccccc1 5.12%
Cc1cc(Cl)c2oc(C(=O)N(C)C(C)c3ccccn3)c(C)c2c1 (stereo not drawn) 1.52%
COc1ccccc1CNC(=O)CSc1nc(=O)n(Cc2ccncc2)c2c1CCC2 -4.86%
O=S(=O)(Nc1ccc(O)c2ccccc12)c1ccc(OC(F)(F)F)cc1 2.4%
Cc1c(CC(=O)NCCCCCC(=O)O)c(=O)oc2cc3occ(-c4ccccc4)c3cc12 3.1%
Cc1ccsc1C1C(C#N)=C(N)OC2=C1C(=O)CC(C)(C)C2 (stereo not drawn) -0.947%
Nc1c(C(=O)Nc2ccc3c(c2)OCCO3)nnn1Cc1ccccc1 -8.94%
C/C(=N\NC(=O)CC(C)C)c1c(C(F)(F)F)[nH]n(-c2nc3ccccc3s2)c1=O 4.64%
O=C(Nc1ncccc1O)c1ccc(C(=O)c2ccccc2)cc1 -5%
CCN(CC)C(=O)CCC(=O)Nc1ccc(C(=O)OC)cc1 -3.39%
Cc1ccc(NC(=O)COc2ccc(/C=C3/NC(=O)NC3=O)cc2)cc1 -1.54%
O=C(Nc1ccccc1)c1ccc(NC(=O)c2cccs2)cc1 -0.113%
O=C(COC(=O)c1cnccn1)Nc1ccc(Cl)cc1C(F)(F)F 1.07%
CCCCN1C(N)=NC[C@@H]1Cc1ccccc1 -2.74%
CC(=O)Cc1nsc(NC(=O)c2ccc(Cl)cc2Cl)n1 1.86%
CCCOc1ccc(CN(CCO)CCO)cc1C(=O)OC -2.69%
N#Cc1c(C(F)(F)F)cc(-c2ccccc2)nc1SCC(=O)N1CCOCC1 3.19%
CCC(C)N(C(=O)COC(=O)c1nc(Cl)ccc1Cl)C1CCS(=O)(=O)C1 (stereo not drawn) 7.73%
Cc1cc(C(=O)OC(C)C(=O)NC2CCCCC2C)c(C)o1 (stereo not drawn) -3.61%
CC(=O)c1cc(C#N)c(SCC(=O)C(C)(C)C)nc1C -3.56%
COc1ccc(CCNC(=O)C(=O)NCC2CCCN2S(=O)(=O)c2cccs2)cc1OC (stereo not drawn) -2.95%
c1ccc(C[C@H]2CNCCN2CCC23CC4CC(CC(C4)C2)C3)cc1 3.71%
CCCCc1ccc(NC(=S)NCCCN2CCOCC2)cc1 1.19%
COc1cccc(COC(=O)C2CCN(S(=O)(=O)c3ccc(Cl)cc3)CC2)c1OC 3.92%
CCOc1ccc(S(=O)(=O)NCCC(=O)N2CCCCCCC2)cc1 0.262%
CCn1c2ccccc2c2cc(NC(=O)COC(=O)c3ccccc3Br)ccc21 -2.01%
COc1cccc(NC(=O)CSc2nccn(-c3ccc4c(c3)OCCO4)c2=O)c1 -2.91%
Cc1ccc2[nH]c3c(c2c1)CN(C(=O)CN1CCN(c2ccccc2)CC1)CC3 -23.4%
Cc1ccc(-n2c(SCC(=O)N3CCC(C(=O)O)CC3)nc3ccccc3c2=O)cc1C -0.912%
CCCCN1C(N)=NC[C@@H]1CC1CCCCC1 0.418%
Cc1cc(C)cc(NS(=O)(=O)c2ccc(Oc3ncc(C(F)(F)F)cc3Cl)cc2)c1 1.58%
O=C(NCCS(=O)(=O)NCc1ccc(Cl)cc1)c1ccccc1 5.39%
COC(=O)C1=CN(Cc2ccc(OC)c(OC)c2)C=C(C(=O)OC)C1c1cccs1 -0.0693%
CCCCCN(C(=O)CCC(=O)OCC(=O)NC1CCC(C)CC1)c1c(N)n(CCCC)c(=O)[nH]c1=O (stereo not drawn) 10.6%
CCOC(=O)c1cc2ccccc2n1CC(=O)c1ccccc1 -1.27%
Cc1ccccc1NC(=O)NNC(=O)OC(C)(C)C 3.65%
CCN1C(=O)/C(=c2\s/c(=C3\Sc4ccccc4N3C)c(=O)n2C)N(C)C1=S 1.12%
CSCCC(NC(=O)COc1ccccc1)C(=O)OCCOc1ccc(F)cc1 (stereo not drawn) 6.76%
O=C(Nc1cc(S(=O)(=O)N2CCOCC2)ccc1OCC(F)(F)F)c1ccc(N2CCCC2=O)cc1 5.96%
CN1CCN(c2ccc(NC(=O)c3ccc4c(c3)[nH]c(=O)n4Cc3ccc(F)cc3)cc2)CC1 0.81%
CCOc1ccc(NC(=O)CN(C)C(=O)COc2cccc(CC)c2)cc1OCC -1.27%
CS(=O)(=O)c1ccc(Cl)c(NC(=O)COC(=O)c2ncc(Cl)c(Cl)c2Cl)c1 -0.161%
CC(Oc1ccc(F)cc1)C(=O)Nc1ccccc1C(=O)NC1CC1 (stereo not drawn) -6.02%
Cc1ccc(C(=O)NNC(=O)c2ccncc2)cc1S(=O)(=O)N1CCCCC1 -4.29%
O=C(CN1C(=O)CC(c2ccccc2)S(=O)(=O)c2ccccc21)NC1CCCC1 (stereo not drawn) 0.0598%
Cn1cnnc1SCc1nnc(-c2ccccc2Br)o1 2.51%
Cc1cc(C)c2c3c(sc2n1)C(c1ccccc1)C(C#N)=C(N)O3 (stereo not drawn) 14.9%
CC(C)(C)c1ccc(C(=O)NCCC(=O)NCc2ccco2)cc1 1.67%
CC1CN(C(=S)Nc2ccc(Br)cc2Cl)CC(C)O1 (stereo not drawn) -3.05%
CCCCn1c(N)c(N(CC(C)C)C(=O)c2cccc(S(=O)(=O)N3CC(C)OC(C)C3)c2)c(=O)[nH]c1=O (stereo not drawn) -2.71%

inhibition, active:
CCN(CC)c1ccc2cc(C(=O)O)c(=O)oc2c1 153%
COc1ccc(C2CC(c3cccs3)=NN2c2ccc(F)cc2)cc1OC (stereo not drawn) 53.2%
COC(=O)Cc1cc(=O)oc2c(C)c(O)ccc12 60.4%
Cc1cccn2c(=O)c3cc(C(=O)NCCN4CCOCC4)c(=N)n(Cc4cccnc4)c3nc12 167%
CC(C)C1C2=C(CC(C)(C)CC2=O)ON1c1ccccc1 (stereo not drawn) 26.1%
Fc1ccc(CNc2nc3ccccc3n3nnnc23)cc1 28.7%
COc1ccc2c(c1)CCNC2Cc1ccc(OC)c(O)c1 (stereo not drawn) 96.2%
CC1CN(c2cc(=O)n(-c3cccc(Br)c3)c(=O)[nH]2)CC(C)O1 (stereo not drawn) 39.6%
COCCNc1nc2nonc2nc1N1CCCC1c1nccs1 (stereo not drawn) 24.9%
N#C/C(=C/c1ccc(N2CCCCC2)o1)C(=O)NCCc1c[nH]c2ccccc12 36.8%
COc1cccc(/C=C2\C=C(c3ccc(C)cc3)OC2=O)c1OC(C)=O 20.6%
CC(=O)Nc1ccc(Nc2c3ccccc3nc3ccccc23)cc1 52.8%
Cc1cc(Nc2ccccc2)n(CCC#N)n1 64.2%
Oc1c(CN2CCN(c3ccc(F)cc3)CC2)cc(Cl)c2cccnc12 24.8%
N#Cc1c(N)n(CCOC(=O)c2ccc(Cl)cc2)c2nc3ccccc3nc12 39.9%
CCCc1nnc(NC(=O)c2cc(OC)cc(OC)c2)s1 162%
Cc1cccc(C2c3[nH]c4ccccc4c3CCN2C(=O)c2cc(-c3cccn3C)n[nH]2)n1 (stereo not drawn) 21.1%
CC(C)(C)OC(=O)c1c(N)n(CCCN2CCCC2=O)c2nc3ccccc3nc12 41.8%
